Screening results: PubChem, National Center for Advancing Translational Sciences (NCATS)
In the library only some 21% were active in any assay of this set; here they are far more common.
NS1 function inh: influenza NS1 inhibition. Potency, µM (series often up to 46.1 µM), for the others: top-dose activity, positive = more growth. actives 0.4% (n = 270,000). AID 2326; calls by dose curve; note: potency is the fitted concentration of half-maximal effect; actives are rising curves; nearly all actives have a fitted effect of over 50% in size
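Growth recovery, yeast-based: influenza A NS1 expressed in S. cerevisiae causes slow growth, and suppressors are detected by OD600. The parent strain without NS1 is used as positive control.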
Pf growth 48h: P. falciparum growth inhibition at 48 hours (one generation); P. falciparum luciferase growth in erythrocytes, 48 h; Potency, µM (highest dose often 28.7 µM), for inactives: top-dose activity change, negative = inhibition, most hits filed as inhibitors; actives 5.9% (n = 310,000); note: potency is the fitted concentration of half-maximal effect; % is set by controls: 0 for no effect and ±100 for the full control effect
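Parasite viability was followed by luminescence of a genomically integrated firefly luciferase. Cultures held 0.1% parasitemia at 2% hematocrit (final), incubated under 5% CO2 at 37 C.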
Cycloheximide cs: counter-screen for Shiga toxin inhibitors: cycloheximide protein synthesis inhibition; max response, %; actives 12% (n = 300,000); cell reporter, cycloheximide protein synthesis inhibition counterscreen; in the data active = max response mostly above about 13%, no sharp cut-off; inactive = mostly below about 14%; note: read at 38.3 µM for the half of the compounds with a filed dose; 0% is about no effect
Shiga inhibitor: Shiga toxin inhibition; Vero cells, Shiga toxin protein synthesis inhibition reporter; inhibition, % at 38.7 µM; actives 9.2% (n = 290,000); AID 2315; in the data active = inhibition mostly above about 28%, no sharp cut-off; inactive = mostly below about 43%; note: 0% is about no effect
Pf growth 96h: inhibits malaria parasite growth, 96 h; Potency, µM (highest dose often 28.7 µM), for the others: top-dose activity change, negative = inhibition, usual class: inhibitors; P. falciparum luciferase reporter growth, 96 h; AID 504834; actives 6.9% (n = 320,000); note: potency is the fitted concentration of half-maximal effect; % is set by controls: 0 for no effect and ±100 for the full control effect
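Delayed-death screen, second-generation endpoint: infected erythrocytes, 2% hematocrit, 0.05% parasitemia final; 96 hours at 37 C, 5% CO2; luciferase detection reagent; luminescence decrease equals reduced growth.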
SARS PLP yeast: inhibitors of SARS-CoV papain-like protease in yeast; Potency, µM (titrated, usually from 32.9 µM), without a hit: top-dose activity, positive = growth rescue, actives largely listed as activators; actives 0.19% (n = 330,000); S. cerevisiae expressing SARS-CoV PLpro, growth rescue; AID 485353; calls by dose curve; note: potency is the fitted concentration of half-maximal effect; 0% is about no effect; nearly all actives have a fitted effect of over 55% in size
Numbers without * were called inactive; i = inactive; ? = inconclusive; . = no result shown; [ ] = dose if it differs, or a comment. Unless noted, calls come from the whole dose curve; as a rule, active = well fitted inhibition curve with a large enough effect; inconclusive = small, poorly fitted or top-dose-only effect, or another doubt; inactive = no such curve, though single readings can be large or run the other way.

SMILES | NS1 function inh | Pf growth 48h | Cycloheximide cs | Shiga inhibitor | Pf growth 96h | SARS PLP yeast
CCCN(CCC)S(=O)(=O)c1ccc(NC(=O)C2CCCO2)cc1 (stereo not given) | 6% | ? | -3 | 0 | 9.3µM* | 6%
O=C(c1cc(-c2ccccn2)nc2c(Cl)cccc12)N1CCN(S(=O)(=O)c2ccccc2)CC1 | ? | 10µM* | 6 | -7 | -16% | -14%
CC(C)(C)c1ccc(COc2ccsc2C(=O)O)cc1 | . | ? | 21* | 35* | 7% | 0%
C=CC[N+]1(CC#CCOC(c2ccccc2)c2ccccc2)CCOCC1 | -1% | ? | -2 | -8 | 2.6µM* | -2%
Cc1ncc([N+](=O)[O-])n1CC(=O)Nc1cccc(C(F)(F)F)c1 | 14% | 0% | -3 | -7 | -10% | 4%
Cc1[nH]n(C)c(=O)c1C(=O)c1c(-c2ccccc2Cl)noc1C | -1% | 9% | -1 | -9 | ? | -1%
CC(C)C(=O)Nc1ccc(C(=O)c2ccccc2)cc1 | ? | 201% | 50* | 57* | 191% | -11%
C[C@H](CO)N1C[C@H](C)[C@@H](CN(C)C(=O)Nc2ccc(C(F)(F)F)cc2)Oc2ccc(NS(=O)(=O)c3cn(C)cn3)cc2C1=O | . | . | . | . | . | -3%
O=C(NCc1ccc2c(c1)OCO2)c1ccc2c(c1)N(Cc1c(F)cccc1Cl)C(=O)CS2 | ? | 12µM* | -5 | -14 | -77% | 11%
Nn1c(SCC(=O)Nc2ccc(OC(F)F)cc2)nnc1-c1ccco1 | . | 3% | . | . | 17% | 1%
COc1ccc(CC(=O)NCc2ccccc2)cc1 | 16% | 15% | -2 | -1 | ? | 2%
Brc1ccc(-c2cn3ccccc3n2)cc1 | -53% | 380% | 35* | 52* | -19% | -4%
Cc1ccccc1N=C1NC(=O)CC(c2ccccc2)S1 (stereo not given) | 0% | . | 6 | -11 | ? | -49%
C/C(=N\NC(=S)NC(C)C)c1ccccc1OC(F)F | . | -20% | -1 | 31 | 8.3µM* | 3%
Cc1oc2c(CN3CCCC3)c(O)ccc2c(=O)c1-c1ccc(Br)cc1 | -11% | 9.3µM* | -2 | -11 | ? | -1%
COCCCNC(=S)NNC(=O)c1cccnc1 | 5% | 26% | 3 | 34 | . | -8%
CCCn1c(SCC(=O)Nc2cc(Cl)ccc2OC)n[nH]c1=O | 14% | . | 1 | -6 | ? | 2%
CC1CCc2nc3ccccc3c(C(=O)OCC(=O)N3CCc4ccccc43)c2C1 (stereo not given) | 29% | 8.3µM* | 3 | 7 | ? | 1%
Cc1c(Cl)cccc1NC(=O)c1cccc(OC(F)F)c1 | -51% | . | 37* | 94* | ? | -13%
COc1ccc(C(=O)COC(=O)CCCC(=O)NC2CCCCC2)cc1 | -21% | 2% | -2 | -2 | ? | -4%
CCOc1ccc(N2CC(C(=O)Nc3cccnc3)CC2=O)cc1 (stereo not given) | 7% | -21% | -2 | -10 | 12µM* | 1%
O=c1c2cc(N3CCOCC3)ccc2[nH]c(=S)n1CC1CCCO1 (stereo not given) | 5% | 18% | 10 | 54* | -1% | 0%
Cc1ccc(S(=O)(=O)CCC(=O)OCC(=O)c2c[nH]c3ccccc23)cc1 | -7% | -1% | 2 | 12 | -33% | 2%
Cc1ccc(-n2sc3ccccc3c2=O)cc1S(=O)(=O)N1CCCCC1 | -27% | 2.6µM* | 12* | 15 | 4.1µM* | -28%
O=C(CCN1CCOCC1)NNC(=O)c1ccc([N+](=O)[O-])cc1[N+](=O)[O-] | . | . | . | . | . | 4%
SMILES | NS1 function inh | Pf growth 48h | Cycloheximide cs | Shiga inhibitor | Pf growth 96h | SARS PLP yeast
Cc1cc(S(=O)(=O)NCC(C)C)ccc1OCC(=O)NCC1CCCO1 (stereo not given) | -17% | 12% | -4 | 4 | ? | 0%
CC(=NNC(=O)CSc1nc2ccccc2o1)c1ccco1 | . | . | . | . | . | 2%
Cc1ccc(/C=C(\NC(=O)c2ccccc2)C(=O)NCCc2ccccn2)o1 | 21% | -3% | 11* | 24 | -3% | 20%
O=[N+]([O-])c1cccc(-c2nc3ccc([N+](=O)[O-])cc3[nH]2)c1 | . | ? | 12 | 40 | -7% | -3%
Cc1ccc(NCC(=O)Nc2cccc(F)c2)cc1S(=O)(=O)N1CCCCCC1 | -1% | 0.26µM* | -5 | 31 | 0.21µM* | -2%
Cc1cccc(C)c1OCc1cc(C(=O)N2CCN(c3ccccn3)CC2)no1 | -58% | 9% | 44* | 46* | ? | -10%
Cc1c(CBr)[n+](=O)c2c(n1[O-])C(Br)CCC2Br (stereo not given) | -3% | -1% | 14* | 17 | 2% | 0%
O=C(CCC(=O)N1CCN(c2ccc(O)cc2)CC1)c1cccs1 | 3% | 13µM* | 30* | 52* | 7.4µM* | -1%
COc1ccc(-n2c(Cc3cccn3C)nnc2SCC(=O)Nc2cccc(OC)c2)cc1 | -3% | ? | -1 | -12 | 17% | -20%
OCC1(CCOc2ccccc2)CCN(Cc2cccn2-c2ncccn2)CC1 | 1% | ? | -2 | -3 | -93% | 0%
COc1ccc(CCNC(=O)CN(C)S(=O)(=O)c2ccc(Br)s2)cc1OC | -21% | -5% | 12 | -22 | 1.9µM* | 10%
CCSc1nc(N2CCOCC2)c2ccccc2n1 | -69% | ? | 6 | -10 | 7% | -1%
O=C(Nc1ccc(CN2CCOCC2)cc1)c1ccc(F)cc1 | 3% | 65% | 29* | 60* | 107% | 3%
CCS(=O)(=O)c1cccc(C(=O)N2CCN(c3nc4c(C)ccc(Cl)c4s3)CC2)c1 | . | . | 9 | 0 | . | .
COc1ccc(Cc2nnc(SCC(=O)Nc3ccc(N4CCOCC4)cc3)o2)cc1 | 8% | 25% | -1 | -9 | -21% | -1%
CCc1cccc(C)c1NC(=O)CO/N=C(\N)CC(=O)NC1CCCCC1 | . | ? | -2 | -4 | ? | 0%
CCOC(=O)c1cc(-c2ccccc2)n(CC2CC(c3ccc(OC)cc3)=NO2)n1 (stereo not given) | -48% | -17% | 2 | -3 | -27% | -4%
Cn1cccc1C(=O)OCC(=O)c1cc2ccccc2o1 | -26% | 79% | 29* | 62* | 68% | 4%
CCC(Sc1nnc(C)s1)C(=O)Nc1nccs1 (stereo not given) | 4% | 13% | -1 | 3 | . | 1%
Cn1c(SCC(=O)Nc2ccc(C(N)=O)cc2)nnc1-c1cccs1 | 8% | -3% | -4 | -8 | ? | 9%
CCN1CCN(C(=O)c2sc3nc(C)nc(N4CCC(C)CC4)c3c2C)CC1 | -10% | 13µM* | -1 | -7 | ? | 4%
COc1ccc(C(=O)Nn2c(SCC(=O)c3ccc(Cl)cc3)nc3ccccc3c2=O)cc1 | 4% | -60% | 17* | 22 | ? | -13%
CCN(C(=O)Cn1c(=O)n(Cc2ccccc2)c(=O)c2ccccc21)c1cccc(C)c1 | 6% | ? | -1 | -9 | 34% | 5%
Cc1ccccc1OCc1nc2ccccc2c(=O)n1/N=C/c1cn[nH]c1-c1ccccc1 | 3% | ? | 7 | 30 | ? | 26%
COC(=O)C1=C(C)N=c2s/c(=C/c3ccoc3)c(=O)n2C1c1ccccc1 (stereo not given) | -93% | ? | -2 | -2 | 70% | .
Nc1nc(NC(=O)c2cccnc2)nn1-c1ccccc1 | -1% | . | 13 | 12 | 59% | 2%
